{
  "source": "the supplement of paper PMC13380429",
  "data": [
    {"tested_on": "Vero E6 infected with SARS-CoV-2", "experiment": "morphology score (similarity to uninfected cells); higher = more like uninfected cells", "conditions": "24 h", "values": [
      {"compound": "O=C(c1cncc(Br)c1)N1CCC(N2CCCC2)CC1", "note": "(10 µM)", "morphology score": 0.146},
      {"compound": "CC[C@]12CCCN3CCc4c(n(c5ccccc45)C(=O)C1)[C@@H]32", "note": "[vinburnine] (10 µM)", "morphology score": -0.0662},
      {"compound": "CCNC(=O)C[C@@H]1N=C(c2ccc(Cl)cc2)c2cc(OC)ccc2-n2c(C)nnc21", "note": "(10 µM)", "morphology score": -0.0652},
      {"compound": "COc1cc(C(=O)N2CCC(N3CCN(C)CC3)CC2)ccc1Nc1ncc2c(n1)N(C)c1ccccc1C(=O)N2C", "note": "(0.833333 µM)", "morphology score": 0.0522},
      {"compound": "O=C(O)c1ccc(N2C(=O)/C(=C/c3ccc(-c4ccc([N+](=O)[O-])cc4)o3)C=C2c2ccccc2)cc1", "note": "(10 µM)", "morphology score": 0.184},
      {"compound": "CN[C@@H]1[C@H](O[C@H]2[C@H](O[C@H]3[C@H](O)[C@@H](O)[C@H](NC(=N)N)[C@@H](O)[C@@H]3NC(=N)N)O[C@@H](C)[C@]2(O)CO)O[C@@H](CO)[C@H](O)[C@H]1O", "note": "[dihydrostreptomycin] (10 µM)", "morphology score": -0.0119},
      {"compound": "CCCCC(=O)O[C@]1(C(=O)CO)CC[C@H]2[C@@H]3CCC4=CC(=O)CC[C@]4(C)[C@H]3[C@@H](O)C[C@@]21C", "note": "[hydrocortisone-valerate] (10 µM)", "morphology score": 0.0807},
      {"compound": "CCOC(=O)c1ccc(O)cc1", "note": "[ethyl-paraben] (10 µM)", "morphology score": -0.0381},
      {"compound": "c1cn2cc(-c3ccc4cn[nH]c4c3)nc(Nc3ccc(N4CCOCC4)cc3)c2n1", "note": "(10 µM)", "morphology score": 0.194},
      {"compound": "CN(C)C(=N)NCCC[C@H](N)C(=O)O", "note": "[asymmetrical-dimethylarginine] (10 µM)", "morphology score": 0.217},
      {"compound": "CCN1C(=O)NC(c2ccccc2)C1=O", "note": "(stereo not given) [ethotoin] (10 µM)", "morphology score": 0.221},
      {"compound": "FCc1ccc(OCCOc2ccc(Cl)cc2Cl)c(Cl)n1", "note": "(10 µM)", "morphology score": -0.0669},
      {"compound": "O=C1OC2(c3ccccc31)c1cc(I)c(O)c(I)c1Oc1c2cc(I)c(O)c1I", "note": "[erythrosine] (0.833333 µM)", "morphology score": 0.0913},
      {"compound": "CC/C=C(\\C(=O)N[C@@H]1C(=O)N2C(C(=O)OCOC(=O)C(C)(C)C)=C(COC(N)=O)CS[C@H]12)c1csc(N)n1", "note": "[cefcapene-pivoxil] (10 µM)", "morphology score": -0.175},
      {"compound": "Cc1ccc(/C=C2\\CNC/C(=C\\c3ccc(C)cc3)C2=O)cc1", "note": "(0.833333 µM)", "morphology score": 0.168},
      {"compound": "C[C@@H]1CCN(C(=O)CC#N)C[C@@H]1N(C)c1ncnc2[nH]ccc12", "note": "(10 µM)", "morphology score": 0.281},
      {"compound": "COc1ccc(Cl)cc1C(=O)NCCc1ccc(C(=O)O)cc1", "note": "[meglitinide] (10 µM)", "morphology score": 0.13},
      {"compound": "O=C(O)[C@H](Cc1ccccc1)NCc1ccc(Cl)cc1", "note": "(10 µM)", "morphology score": 0.0118},
      {"compound": "CC(C(=O)O)c1cccc(C(=O)c2ccccc2)c1", "note": "(stereo not given) [ketoprofen] (10 µM)", "morphology score": 0.173},
      {"compound": "C[C@H](Cn1cnc2c(N)ncnc21)OCP(=O)(O)O", "note": "[tenofovir] (10 µM)", "morphology score": -0.0359},
      {"compound": "CC[C@@H]1/C=C(\\C)C[C@H](C)C[C@H](OC)[C@H]2O[C@@](O)(C(=O)C(=O)N3CCCC[C@H]3C(=O)O[C@H](/C(C)=C/[C@@H]3CC[C@@H](O)[C@H](OC)C3)[C@H](C)[C@@H](O)CC1=O)[C@H](C)C[C@@H]2OC", "note": "[ascomycin] (10 µM)", "morphology score": 0.0662},
      {"compound": "Nc1nc2c(ncn2COCCO)c(=O)[nH]1", "note": "[acyclovir] (10 µM)", "morphology score": 0.109},
      {"compound": "Cc1cc(Nc2ncc(Cl)c(Nc3ccccc3S(=O)(=O)C(C)C)n2)c(OC(C)C)cc1C1CCNCC1", "note": "[ceritinib] (0.833333 µM)", "morphology score": 0.182},
      {"compound": "CCCCCCCC(=O)N[C@H](CN1CCCC1)[C@H](O)c1ccc2c(c1)OCCO2", "note": "[eliglustat] (10 µM)", "morphology score": 0.2},
      {"compound": "C=C1/C(=C\\C=C2/CCC[C@]3(C)[C@@H]([C@H](C)/C=C/[C@H](C)C(C)C)CC[C@@H]23)C[C@@H](O)C[C@@H]1O", "note": "[doxercalciferol] (10 µM)", "morphology score": -0.0772},
      {"compound": "O[C@@](Cc1nc(CC2(C(F)(F)F)CC2)c[nH]1)(c1ccc(-n2cccn2)cc1)C(F)(F)F", "note": "(10 µM)", "morphology score": 0.03},
      {"compound": "O=C(NC(=O)c1c(F)cccc1Cl)NC1c2ccccc2-c2ccccc21", "note": "(10 µM)", "morphology score": 0.143},
      {"compound": "C[C@@H]1O[C@@H]1P(=O)(O)O", "note": "(10 µM)", "morphology score": 0.00316},
      {"compound": "CNCCC=C1c2ccccc2C=Cc2ccccc21", "note": "[norcyclobenzaprine] (10 µM)", "morphology score": 0.314},
      {"compound": "CCC/C=C1\\OC(=O)C2=C1CCC=C2", "note": "[ligustilide] (10 µM)", "morphology score": 0.0279},
      {"compound": "COc1cc(NC(=O)c2ccccn2)ccc1Cl", "note": "(10 µM)", "morphology score": 0.133},
      {"compound": "CCCc1nn(C)c2c(=O)[nH]c(-c3cc(S(=O)(=O)N4CCN(C)CC4)ccc3OCC)nc12", "note": "[sildenafil] (10 µM)", "morphology score": 0.056},
      {"compound": "COc1ccc(-n2nc(CCC(=O)N(C)O)cc2-c2ccc(Cl)cc2)cc1", "note": "[tepoxalin] (0.833333 µM)", "morphology score": 0.0433},
      {"compound": "Nc1cc(F)ccc1NC(=O)/C=C/c1cnn(C/C=C/c2ccccc2)c1", "note": "(0.833333 µM)", "morphology score": -0.0979},
      {"compound": "O=C(OCCOCCO)c1ccccc1Nc1cccc(C(F)(F)F)c1", "note": "[etofenamate] (10 µM)", "morphology score": -0.0601},
      {"compound": "Nc1ccn(C[C@@H](CO)OCP(=O)(O)O)c(=O)n1", "note": "[cidofovir] (10 µM)", "morphology score": 0.0279},
      {"compound": "CCC(=O)NS(=O)(=O)c1ccc(-c2c(-c3ccccc3)noc2C)cc1", "note": "[parecoxib] (10 µM)", "morphology score": 0.0867},
      {"compound": "C[C@@H]1COCCN1c1cc(=O)n2c(n1)N(Cc1cncc(Cl)c1)[C@H](C(F)(F)F)CC2", "note": "(0.833333 µM)", "morphology score": 0.55},
      {"compound": "COc1ccc(-c2nc(-c3ccc(-c4cccc(Cl)c4)o3)[nH]c2-c2ccc(OC)cc2)cc1", "note": "[neurodazine] (10 µM)", "morphology score": 0.198},
      {"compound": "COc1ccc2c(C(=S)N(C)CC(=O)O)cccc2c1C(F)(F)F", "note": "[tolrestat] (10 µM)", "morphology score": -0.0111}
    ]}
  ]
}
